Measurements published in PubChem BioAssay (NCI).
This is part of a sample that, as a whole, favours compounds with a hit. Of some 79,000 tested, about 15% had one in any assay. No stated cut-off is given here; in the data, active means growth inhibition above about 70%; inactive means the rest.

Columns and labels:
[1] = NCI Yeast Anticancer Drug Screen. Data for the rad50 strain (AID 155);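 further: 0% = growth of vehicle-only cultures of the same strain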; conditions: S. cerevisiae rad50 strain growth inhibition; at 50.0 µM; hits give high values
Outline: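 Cells are treated with compound, grown, and their growth is then scored against vehicle-only cultures of the same repair-deficient yeast strain.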

[2] = NCI Yeast Anticancer Drug Screen. Data for the mec2-1 strain (AID 157); conditions: S. cerevisiae mec2-1 strain, at 50.0 µM, hits give high values
Outline: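 Mutant yeast (mec2-1) grown with compound; growth inhibition relative to vehicle control reported.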

[3] = NCI Yeast Anticancer Drug Screen. Data for the sgs1 mgt1 strain (AID 161);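 further: 0% = growth of cultures given vehicle only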; conditions: S. cerevisiae sgs1 mgt1 strain, at 50.0 µM, hits give high values
Outline: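 Compounds are added to genetically altered yeast, and growth is compared with cultures given vehicle alone to give percent inhibition.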

[4] = NCI Yeast Anticancer Drug Screen. Data for the cln2 rad14 strain (AID 165);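 further: 0% = growth equal to vehicle treated cultures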; conditions: S. cerevisiae cln2 rad14 strain, at 50.0 µM, hits give high values
Outline: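 Readout is yeast growth inhibition versus vehicle-treated controls, using a strain with cln2 and rad14 alterations exposed to compound.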

[5] = NCI Yeast Anticancer Drug Screen. Data for the bub3 strain (AID 167); conditions: S. cerevisiae bub3 mutant strain, at 50.0 µM, hits give high values
Outline: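 Part of a panel of yeast mutants defective in DNA damage repair or cell cycle regulation. Each strain is grown with compound, and inhibition is calculated relative to solvent-treated cultures.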

[6] = NCI Yeast Anticancer Drug Screen. Data for the mlh1 rad18 strain (AID 175); conditions: S. cerevisiae mlh1 rad18 strain growth inhibition; at 50.0 µM; hits give high values
Outline: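 Genetically defined yeast (DNA repair-deficient) exposed to compounds; growth inhibition determined relative to vehicle.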

Measured: growth inhibition

COc1cc(C(=O)O)c(O)c(OC)c1OC
inactive: [1] 0.2% | [2] 0.9% | [3] -8.4% | [4] -36.1% | [5] -13% | [6] 3.4%

Cc1cccnc1C
inactive: [1] 16.9% | [2] -7.25% | [3] -16.2% | [4] 24.4% | [5] 14.4% | [6] 7.85%

NC(Cc1ccc(O)c(O)c1)P(=O)(O)O (stereo not drawn)
inactive: [1] -72.8% | [2] -38% | [3] -35.7% | [4] -5.75% | [5] -0.1% | [6] -27.8%

CNC(=O)OCc1nc(SC(C)C)n(C)c1COC(=O)NC
inactive: [1] -16% | [2] -10.3% | [3] -27.9% | [4] 4.3% | [5] -18.7% | [6] -28.1%

COc1ccc(/C=N/NC(=O)/C(C#N)=C/c2ccc(OC)cc2)cc1
inactive: [1] 23.1% | [2] 19.1% | [3] 3.7% | [4] -11.5% | [5] 19.4% | [6] 16.4%

Cc1ccc(-c2nc3ccccc3c(=O)o2)cc1
inactive: [1] 11.4% | [2] -9.05% | [3] -6.05% | [4] -8.6% | [5] 4.75% | [6] 14.3%

CN(C)CCC(C(N)=O)c1ccccc1 (stereo not drawn)
inactive: [1] 36.1% | [2] -1.7% | [3] -3.7% | [4] 38.9% | [5] -5.85% | [6] 18.1%

CCOc1ccc2nc(C)ccc2c1
inactive: [1] 3.25% | [2] -14.7% | [3] 21.9% | [4] 9.85% | [5] 4.95% | [6] 17.7%

Cc1ccc2ccccc2[n+]1CC(=O)c1ccc([N+](=O)[O-])cc1
inactive: [1] -16.8% | [2] -30.8% | [3] -9.3% | [4] 9.95% | [5] -11.2% | [6] -12.4%

O=C(O)c1c(Cl)c(Cl)c(Cl)c(Cl)c1C(=O)Nc1ccccc1F
inactive: [1] -3.8% | [2] -19.2% | [3] 14.3% | [4] -118% | [5] 1.5% | [6] 0.6%

COc1ccccc1C1C(C(=O)Nc2ccccc2)=C(C)NC(C)=C1C(=O)Nc1ccccc1
inactive: [1] -3.2% | [2] -21.9% | [3] -36.2% | [4] 15.1% | [5] -3.85% | [6] -11.2%

O=c1c2ccccc2c(=O)n2n1CC=CC2
inactive: [1] -6.45% | [2] -4.2% | [3] -1.75% | [4] -15.2% | [5] -2.75% | [6] -1.9%

CC12CCC(=O)[C@@]1(C)CCCC2O (stereo partly drawn)
inactive: [1] -34.2% | [2] -34.4% | [3] -12.8% | [4] -34.6% | [5] -26.8% | [6] -32.2%

Cc1c[n+]2c(C)cccc2n1C
inactive: [1] 10.9% | [2] 27.9% | [3] 27.1% | [4] -26.2% | [5] -8.05% | [6] 3.65%

C=CCCCCCCCCC(=O)N1CCN(C)CC1
inactive: [1] 46.1% | [2] -14% | [3] 9.1% | [4] 16.6% | [5] -5.25% | [6] 27.6%

O=C(O)c1cccc(Sc2ccccc2)c1
inactive: [1] -0.05% | [2] 9.25% | [3] 8.25% | [4] -0.85% | [5] -18.9% | [6] 16.6%

CC(=O)Nc1cccc2c1C(=O)c1c(c(O)c3ccccc3c1O)C2=O
inactive: [1] 24.9% | [2] -9.85% | [3] -12.8% | [4] -9.3% | [5] -8.4% | [6] -1.85%

Cc1ccc(Nc2ccc(Nc3ccc(C)cc3)c3c2C(=O)c2ccccc2C3=O)cc1
inactive: [1] -1.05% | [2] -16.9% | [3] -4.15% | [4] 5% | [5] -8.2% | [6] -4.45%

COC(=O)c1c(C(=O)c2ccccc2)nn2c(-c3ccccc3)c(-c3ccccc3)c(-c3ccccc3)c(-c3ccccc3)c12
inactive: [1] 10.3% | [2] -1.6% | [3] -23.6% | [4] 7.05% | [5] -1.1% | [6] 0.1%

c1ccc(N=C2SC(c3ccccc3)CN2C23CC4CC(CC(C4)C2)C3)cc1 (stereo not drawn)
inactive: [1] -18.4% | [2] -6.5% | [3] -38% | [4] -64.5% | [5] -1.2% | [6] -9.8%

Cn1c[n+](-c2ccccc2)c([S-])n1
inactive: [1] -0.05% | [2] 5.05% | [3] 5.15% | [4] -22.5% | [5] -24.9% | [6] -7.4%

CC(=O)NNc1nc(C)c(C(=O)/C=C/c2ccc(Cl)cc2)s1
inactive: [1] 44.2% | [2] 12.7% | [3] 21.7% | [4] 27.4% | [5] 19% | [6] 30.2%

C=C(C)C(=O)Nc1ccc2nn(-c3ccccc3O)nc2c1
inactive: [1] -24.9% | [2] -25.4% | [3] 1.75% | [4] 8.15% | [5] -14.2% | [6] 5.3%

CC(=O)c1ccccc1Cc1cccc2c(Cl)cccc12
inactive: [1] 4.55% | [2] 6.05% | [3] 10.1% | [4] -0.95% | [5] 1.85% | [6] 18.6%

CCCCOC(=O)c1c(C)c(C)cc(C)c1C
inactive: [1] 18.4% | [2] -7.1% | [3] 6.3% | [4] 12.5% | [5] 5.75% | [6] -9.95%

O=C1N=NC(=O)N1c1ccccc1
inactive: [1] -6.75% | [2] 4.3% | [3] 1% | [4] -22.2% | [5] -0.05% | [6] 2.35%

Cc1ccccc1NC(=O)NC(Oc1ccccc1)(C(F)(F)F)C(F)(F)F
inactive: [1] -6.95% | [2] -21.8% | [3] -50.9% | [4] 15.6% | [5] -32.8% | [6] -29.1%

CCN(CC)Cc1ccccc1COC(=O)c1cccc(Cl)c1
inactive: [1] 19.6% | [2] 3.7% | [3] 10.9% | [4] 15.8% | [5] -5.9% | [6] 26.1%

CCOc1c(N=Nc2ccccc2Cl)c(-c2ccccc2)nn1C(N)=S
inactive: [1] 6.75% | [2] 16.9% | [3] -1.95% | [4] 6.1% | [5] -3.95% | [6] 15.6%

CCOC(=O)CC(O)(c1ccccc1)c1ccccc1
inactive: [1] -30.9% | [2] -47.4% | [3] 7.35% | [4] 5.1% | [5] -25.2% | [6] -31.5%

C1=CCOCOC1
inactive: [1] -2.35% | [2] -24.4% | [3] -2.35% | [4] -8% | [5] -8.95% | [6] -38.1%

COc1ccc(C2(C(=O)O)CC(C)=C(C)CC2C(=O)O)cc1 (stereo not drawn)
inactive: [1] -1.45% | [2] -9.05% | [3] -5.25% | [4] 0.6% | [5] -11.7% | [6] 7%

CC1CSC(C)C(=O)N1 (stereo not drawn)
inactive: [1] -11.2% | [2] -3.65% | [3] -5.75% | [4] 7.55% | [5] 15.8% | [6] 2%

CCOC(=O)c1cc(CC)[nH]c(=O)c1C#N
inactive: [1] -19.1% | [2] 8.05% | [3] -11.3% | [4] -32.7% | [5] 5.4% | [6] 2.3%

COc1ccc(CN2CCCN(Cc3ccc(OC)cc3OC)C2c2cccc(OC)c2O)c(OC)c1
inactive: [1] 20.6% | [2] 16.6% | [3] 12.6% | [4] 16% | [5] -6.5% | [6] 6.5%

CC(C)CCCC(C)C1CCC2C3CCC4CC(=O)CCCC4(C)C3CCC12C (stereo not drawn)
inactive: [1] 19.8% | [2] 3.35% | [3] 20.7% | [4] 12.2% | [5] 2.1% | [6] 32.5%

NC(=S)N/N=C\c1ncccc1OCc1cccc(N)c1
inactive: [1] 32.3% | [2] 46.9% | [3] 42% | [4] 5.6% | [5] 37.4% | [6] 29.2%

CC(=O)NNc1nc(C)c(C(=O)NNC(=O)C(=O)Nc2ccc([N+](=O)[O-])cc2[N+](=O)[O-])s1
inactive: [1] 6.45% | [2] -5.65% | [3] -30.9% | [4] 32.9% | [5] 24.1% | [6] 14.8%
